How the values were obtained:
Assay in all cases: DAPPL (digital affinity profiling via proximity ligation, sequencing); 10 mM Tris-HCl pH 7.5, 50 mM NaCl, 1 mM DTT, 4% glycerol, room temperature, 30 min; GST-TFs on glutathione beads, 16-mer random dsDNA library, 0.1% formaldehyde crosslink after washing; high values mean tight binding
FEV = target: T1, FEV (Homo sapiens, UniProt Q99581 1-238); conditions: protein: recombinant; tags: N-terminal GST; dsDNA, one strand shown
T1 sequence: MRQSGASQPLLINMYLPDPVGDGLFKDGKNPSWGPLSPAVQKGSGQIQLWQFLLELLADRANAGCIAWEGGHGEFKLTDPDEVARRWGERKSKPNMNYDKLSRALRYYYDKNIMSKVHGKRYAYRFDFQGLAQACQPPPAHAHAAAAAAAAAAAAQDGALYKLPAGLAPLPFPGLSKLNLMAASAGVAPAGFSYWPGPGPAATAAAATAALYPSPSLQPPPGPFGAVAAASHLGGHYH
Outline: (§1)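 After expression in yeast as GST fusions, human transcription factors were bound to glutathione beads, DNA-barcoded and mixed with a tag-only sample. The pools were incubated with 200 nmole of a 16-mer random double-stranded DNA library in Tris/NaCl/DTT/glycerol buffer (30 min, room temperature), washed and crosslinked with 0.1% formaldehyde. Proximity ligation with BsaI/T4 ligase ran for 1 h at 37 °C, before PCR amplification and sequencing on an Illumina NextSeq500. Binding signal is a hexamer's read frequency for a factor divided by its frequency for the tag-only sample.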

ETV5 = ETV5 (Homo sapiens, UniProt P41161 1-510); conditions: protein: recombinant; tags: N-terminal GST; dsDNA, one strand shown
Outline: as §1

HSF1 = HSF1 (Homo sapiens, UniProt Q00613 1-529); conditions: protein: recombinant; tags: N-terminal GST; chain copies: 3; dsDNA, one strand shown
Outline: as §1

SPIC = target: T2, SPIC (Homo sapiens, UniProt Q8N5J4 1-248); conditions: protein: recombinant; tags: N-terminal GST; dsDNA, one strand shown
T2 sequence: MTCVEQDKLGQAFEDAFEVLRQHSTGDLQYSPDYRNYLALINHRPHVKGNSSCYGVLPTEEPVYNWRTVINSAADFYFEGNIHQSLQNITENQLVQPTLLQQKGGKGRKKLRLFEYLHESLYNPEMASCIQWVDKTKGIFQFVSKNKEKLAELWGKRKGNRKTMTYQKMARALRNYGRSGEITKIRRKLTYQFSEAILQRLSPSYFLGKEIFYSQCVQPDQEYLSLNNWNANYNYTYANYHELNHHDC
Outline: as §1

ELF4 = ELF4 (Homo sapiens, UniProt Q99607 1-663); conditions: protein: recombinant; tags: N-terminal GST; dsDNA, one strand shown
Outline: as §1

ELK4 = target: T3, ELK4 (Homo sapiens, UniProt P28324-2 1-405); conditions: protein: recombinant; tags: N-terminal GST; dsDNA, one strand shown
T3 sequence: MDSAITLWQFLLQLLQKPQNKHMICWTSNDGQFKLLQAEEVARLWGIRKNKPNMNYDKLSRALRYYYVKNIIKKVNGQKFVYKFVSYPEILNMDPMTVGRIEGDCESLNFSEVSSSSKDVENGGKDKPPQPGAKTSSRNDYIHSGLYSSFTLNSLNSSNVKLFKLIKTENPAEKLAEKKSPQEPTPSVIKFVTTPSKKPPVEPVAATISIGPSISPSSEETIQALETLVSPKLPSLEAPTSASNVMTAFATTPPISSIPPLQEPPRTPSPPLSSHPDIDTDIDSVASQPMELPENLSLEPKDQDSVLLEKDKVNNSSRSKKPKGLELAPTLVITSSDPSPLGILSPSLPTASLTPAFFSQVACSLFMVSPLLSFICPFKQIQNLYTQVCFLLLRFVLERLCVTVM
Outline: as §1

ETV2 = target: T4, ETV2 (Homo sapiens, UniProt O00321 1-342); conditions: protein: recombinant; tags: N-terminal GST; dsDNA, one strand shown
T4 sequence: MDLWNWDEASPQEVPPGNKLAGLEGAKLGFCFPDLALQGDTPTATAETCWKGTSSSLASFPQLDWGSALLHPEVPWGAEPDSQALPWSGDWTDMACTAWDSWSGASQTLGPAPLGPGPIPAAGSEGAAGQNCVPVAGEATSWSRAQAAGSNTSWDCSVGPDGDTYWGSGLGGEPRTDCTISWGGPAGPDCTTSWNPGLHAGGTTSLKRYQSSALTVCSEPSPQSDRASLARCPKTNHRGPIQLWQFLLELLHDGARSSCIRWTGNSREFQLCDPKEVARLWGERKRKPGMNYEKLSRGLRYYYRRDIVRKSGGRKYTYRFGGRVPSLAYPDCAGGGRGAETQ
Outline: as §1

ELF3 = target: T5, ELF3 (Homo sapiens, UniProt P78545 1-371); conditions: protein: recombinant; tags: N-terminal GST; dsDNA, one strand shown
T5 sequence: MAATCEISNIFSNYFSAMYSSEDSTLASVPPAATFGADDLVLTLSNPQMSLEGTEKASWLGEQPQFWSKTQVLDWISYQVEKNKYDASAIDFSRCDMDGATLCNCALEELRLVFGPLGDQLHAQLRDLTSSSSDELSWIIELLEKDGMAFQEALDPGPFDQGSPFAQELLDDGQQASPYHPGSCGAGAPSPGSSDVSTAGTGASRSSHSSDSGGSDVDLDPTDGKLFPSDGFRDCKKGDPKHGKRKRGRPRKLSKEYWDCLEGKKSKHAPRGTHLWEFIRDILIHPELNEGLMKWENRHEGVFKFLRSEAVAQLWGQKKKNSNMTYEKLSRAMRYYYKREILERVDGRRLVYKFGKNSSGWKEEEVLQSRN
Outline: as §1

CRX = CRX (Homo sapiens, UniProt O43186 1-299); conditions: protein: recombinant; tags: N-terminal GST; dsDNA, one strand shown
Outline: as §1

ETV1 = ETV1 (Homo sapiens, UniProt P50549 1-477); conditions: protein: recombinant; tags: N-terminal GST; dsDNA, one strand shown
Outline: as §1

ERF = target: T6, ERF (Homo sapiens, UniProt P50548 1-548); conditions: protein: recombinant; tags: N-terminal GST; dsDNA, one strand shown
T6 sequence: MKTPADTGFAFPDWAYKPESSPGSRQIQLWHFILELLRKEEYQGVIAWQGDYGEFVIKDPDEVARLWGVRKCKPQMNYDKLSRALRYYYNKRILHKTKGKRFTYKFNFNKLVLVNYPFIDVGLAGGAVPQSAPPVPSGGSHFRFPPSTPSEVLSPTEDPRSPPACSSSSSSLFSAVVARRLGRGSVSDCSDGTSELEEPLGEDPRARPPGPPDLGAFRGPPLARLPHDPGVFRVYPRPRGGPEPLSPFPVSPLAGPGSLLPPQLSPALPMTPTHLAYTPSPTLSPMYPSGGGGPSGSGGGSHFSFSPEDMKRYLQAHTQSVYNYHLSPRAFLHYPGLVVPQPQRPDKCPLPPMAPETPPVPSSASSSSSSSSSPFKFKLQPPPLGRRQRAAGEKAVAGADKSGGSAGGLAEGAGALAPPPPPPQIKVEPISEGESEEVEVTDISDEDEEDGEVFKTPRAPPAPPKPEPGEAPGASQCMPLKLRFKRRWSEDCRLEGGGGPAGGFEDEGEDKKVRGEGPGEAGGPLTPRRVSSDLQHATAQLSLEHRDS
Outline: as §1

ETV3L = target: T7, ETV3L (Homo sapiens, UniProt Q6ZN32 1-361); conditions: protein: recombinant; tags: N-terminal GST; dsDNA, one strand shown
T7 sequence: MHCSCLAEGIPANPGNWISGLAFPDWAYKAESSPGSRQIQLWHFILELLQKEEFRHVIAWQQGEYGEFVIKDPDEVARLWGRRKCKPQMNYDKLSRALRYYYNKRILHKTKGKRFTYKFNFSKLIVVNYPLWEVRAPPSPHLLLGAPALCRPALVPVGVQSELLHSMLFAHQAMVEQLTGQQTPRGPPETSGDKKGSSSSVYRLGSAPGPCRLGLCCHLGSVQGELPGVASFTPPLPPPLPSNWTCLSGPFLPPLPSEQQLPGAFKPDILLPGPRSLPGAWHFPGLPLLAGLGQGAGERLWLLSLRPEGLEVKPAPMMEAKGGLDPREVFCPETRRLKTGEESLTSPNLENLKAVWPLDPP
Outline: as §1

ETS2 = target: T8, ETS2 (Homo sapiens, UniProt P15036 1-469); conditions: protein: recombinant; tags: N-terminal GST; dsDNA, one strand shown
T8 sequence: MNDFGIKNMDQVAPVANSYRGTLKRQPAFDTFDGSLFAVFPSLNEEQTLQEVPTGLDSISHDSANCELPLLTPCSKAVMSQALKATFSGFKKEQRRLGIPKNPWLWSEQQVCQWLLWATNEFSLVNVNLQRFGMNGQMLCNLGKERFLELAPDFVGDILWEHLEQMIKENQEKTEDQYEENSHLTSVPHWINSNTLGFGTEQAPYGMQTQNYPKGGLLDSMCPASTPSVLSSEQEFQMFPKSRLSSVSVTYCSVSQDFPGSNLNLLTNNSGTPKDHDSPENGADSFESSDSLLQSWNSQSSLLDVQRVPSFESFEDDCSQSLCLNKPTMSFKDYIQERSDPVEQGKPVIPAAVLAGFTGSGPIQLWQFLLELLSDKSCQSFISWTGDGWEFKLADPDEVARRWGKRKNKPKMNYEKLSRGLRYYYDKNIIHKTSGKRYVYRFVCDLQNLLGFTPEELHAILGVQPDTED
Outline: as §1

SPDEF = target: T9, SPDEF (Homo sapiens, UniProt O95238 1-335); conditions: protein: recombinant; tags: N-terminal GST; dsDNA, one strand shown
T9 sequence: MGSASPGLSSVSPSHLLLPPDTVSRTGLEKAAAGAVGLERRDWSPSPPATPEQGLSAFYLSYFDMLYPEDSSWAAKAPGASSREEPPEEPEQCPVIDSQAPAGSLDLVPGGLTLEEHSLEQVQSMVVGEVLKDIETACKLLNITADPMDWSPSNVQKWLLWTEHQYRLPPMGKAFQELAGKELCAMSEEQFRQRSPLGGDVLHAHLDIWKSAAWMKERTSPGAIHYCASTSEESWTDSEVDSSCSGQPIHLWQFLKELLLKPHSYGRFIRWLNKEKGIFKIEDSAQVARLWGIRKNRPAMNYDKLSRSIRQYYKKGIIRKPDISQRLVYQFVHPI
Outline: as §1

ETV7 = target: T10, ETV7 (Homo sapiens, UniProt Q9Y603 1-341); conditions: protein: recombinant; tags: N-terminal GST; dsDNA, one strand shown
T10 sequence: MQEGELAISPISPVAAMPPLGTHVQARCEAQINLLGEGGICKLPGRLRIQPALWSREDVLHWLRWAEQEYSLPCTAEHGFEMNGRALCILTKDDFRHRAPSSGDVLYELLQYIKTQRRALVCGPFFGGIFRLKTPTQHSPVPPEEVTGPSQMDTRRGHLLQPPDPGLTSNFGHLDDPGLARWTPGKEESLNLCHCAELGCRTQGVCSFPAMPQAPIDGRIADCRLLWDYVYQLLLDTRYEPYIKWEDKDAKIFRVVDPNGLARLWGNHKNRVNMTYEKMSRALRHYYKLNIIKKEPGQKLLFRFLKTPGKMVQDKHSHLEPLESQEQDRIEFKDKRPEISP
Outline: as §1

ELF5 = target: T11, ELF5 (Homo sapiens, UniProt Q9UKW6-2 1-255); conditions: protein: recombinant; tags: N-terminal GST; dsDNA, one strand shown
T11 sequence: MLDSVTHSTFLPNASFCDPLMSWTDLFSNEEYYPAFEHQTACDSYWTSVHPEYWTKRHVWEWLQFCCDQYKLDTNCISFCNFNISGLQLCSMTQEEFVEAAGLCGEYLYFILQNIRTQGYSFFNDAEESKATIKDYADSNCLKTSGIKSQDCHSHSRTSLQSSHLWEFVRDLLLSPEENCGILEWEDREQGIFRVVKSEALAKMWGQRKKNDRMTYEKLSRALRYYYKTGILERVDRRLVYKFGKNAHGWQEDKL
Outline: as §1

ETV3 = target: T12, ETV3 (Homo sapiens, UniProt P41162-2 1-143); conditions: protein: recombinant; tags: N-terminal GST; dsDNA, one strand shown
T12 sequence: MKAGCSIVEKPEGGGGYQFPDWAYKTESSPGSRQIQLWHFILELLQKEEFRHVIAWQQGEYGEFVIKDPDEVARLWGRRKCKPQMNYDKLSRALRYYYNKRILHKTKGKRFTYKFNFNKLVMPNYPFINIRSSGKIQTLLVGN
Outline: as §1

ETV6 = ETV6 (Homo sapiens, UniProt P41212 1-452); conditions: protein: recombinant; tags: N-terminal GST; dsDNA, one strand shown
Outline: as §1

Sequence of ETV1 (P50549 whole entry): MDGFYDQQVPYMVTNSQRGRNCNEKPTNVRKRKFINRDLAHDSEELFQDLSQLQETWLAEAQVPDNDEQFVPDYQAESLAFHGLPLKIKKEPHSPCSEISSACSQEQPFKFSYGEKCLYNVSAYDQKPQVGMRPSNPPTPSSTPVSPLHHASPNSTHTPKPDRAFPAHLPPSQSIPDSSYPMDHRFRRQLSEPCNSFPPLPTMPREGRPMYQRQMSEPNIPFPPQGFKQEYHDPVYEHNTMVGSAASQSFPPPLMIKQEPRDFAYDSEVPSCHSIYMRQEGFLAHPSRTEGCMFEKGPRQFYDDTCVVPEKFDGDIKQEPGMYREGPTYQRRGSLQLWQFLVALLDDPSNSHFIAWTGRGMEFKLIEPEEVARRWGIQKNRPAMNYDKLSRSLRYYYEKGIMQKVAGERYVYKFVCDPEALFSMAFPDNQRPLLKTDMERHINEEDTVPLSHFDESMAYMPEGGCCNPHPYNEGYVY
Sequence of ETV5 (P41161 whole entry): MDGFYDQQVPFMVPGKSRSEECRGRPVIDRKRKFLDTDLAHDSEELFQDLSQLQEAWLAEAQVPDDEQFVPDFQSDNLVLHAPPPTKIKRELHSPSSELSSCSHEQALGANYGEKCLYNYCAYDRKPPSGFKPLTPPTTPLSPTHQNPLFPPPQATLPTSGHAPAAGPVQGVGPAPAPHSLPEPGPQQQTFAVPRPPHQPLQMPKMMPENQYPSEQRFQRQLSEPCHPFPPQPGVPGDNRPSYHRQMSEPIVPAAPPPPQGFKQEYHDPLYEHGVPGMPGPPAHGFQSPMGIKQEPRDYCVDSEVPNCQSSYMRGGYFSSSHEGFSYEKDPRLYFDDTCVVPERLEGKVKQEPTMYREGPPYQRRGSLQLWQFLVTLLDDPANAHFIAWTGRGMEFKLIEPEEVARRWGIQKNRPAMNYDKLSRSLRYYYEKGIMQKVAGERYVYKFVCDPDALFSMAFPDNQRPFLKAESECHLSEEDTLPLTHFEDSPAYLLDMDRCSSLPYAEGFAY
Sequence of ETV6 (P41212 whole entry): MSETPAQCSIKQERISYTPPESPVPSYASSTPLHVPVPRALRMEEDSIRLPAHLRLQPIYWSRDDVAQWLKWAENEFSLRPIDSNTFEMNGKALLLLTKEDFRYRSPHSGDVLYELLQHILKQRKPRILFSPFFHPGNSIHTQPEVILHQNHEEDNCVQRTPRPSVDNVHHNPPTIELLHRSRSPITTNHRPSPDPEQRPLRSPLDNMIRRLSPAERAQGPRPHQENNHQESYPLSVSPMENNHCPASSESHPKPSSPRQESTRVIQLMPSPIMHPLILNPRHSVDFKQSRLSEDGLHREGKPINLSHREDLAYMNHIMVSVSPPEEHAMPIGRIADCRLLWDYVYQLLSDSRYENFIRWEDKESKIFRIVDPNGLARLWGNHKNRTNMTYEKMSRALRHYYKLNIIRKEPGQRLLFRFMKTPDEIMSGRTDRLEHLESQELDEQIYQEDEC
Sequence of ELF4 (Q99607 whole entry): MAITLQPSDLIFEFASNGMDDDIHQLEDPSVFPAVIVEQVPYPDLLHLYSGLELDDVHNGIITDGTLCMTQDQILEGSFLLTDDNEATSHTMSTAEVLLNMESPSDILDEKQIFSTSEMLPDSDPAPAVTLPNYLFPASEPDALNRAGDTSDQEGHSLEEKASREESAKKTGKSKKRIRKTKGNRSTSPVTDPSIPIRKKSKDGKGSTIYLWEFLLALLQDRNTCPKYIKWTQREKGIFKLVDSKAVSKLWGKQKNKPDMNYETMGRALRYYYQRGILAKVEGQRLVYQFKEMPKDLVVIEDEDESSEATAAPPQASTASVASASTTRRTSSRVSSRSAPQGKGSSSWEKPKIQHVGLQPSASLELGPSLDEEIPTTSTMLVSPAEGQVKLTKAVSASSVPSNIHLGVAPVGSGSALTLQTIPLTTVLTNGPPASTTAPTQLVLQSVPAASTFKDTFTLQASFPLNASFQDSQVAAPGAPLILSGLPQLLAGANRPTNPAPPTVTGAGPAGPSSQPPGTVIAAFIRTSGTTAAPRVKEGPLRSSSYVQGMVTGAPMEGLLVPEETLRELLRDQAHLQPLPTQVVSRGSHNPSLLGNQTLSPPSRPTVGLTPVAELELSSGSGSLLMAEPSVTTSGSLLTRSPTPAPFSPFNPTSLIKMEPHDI
Sequence of CRX (O43186 whole entry): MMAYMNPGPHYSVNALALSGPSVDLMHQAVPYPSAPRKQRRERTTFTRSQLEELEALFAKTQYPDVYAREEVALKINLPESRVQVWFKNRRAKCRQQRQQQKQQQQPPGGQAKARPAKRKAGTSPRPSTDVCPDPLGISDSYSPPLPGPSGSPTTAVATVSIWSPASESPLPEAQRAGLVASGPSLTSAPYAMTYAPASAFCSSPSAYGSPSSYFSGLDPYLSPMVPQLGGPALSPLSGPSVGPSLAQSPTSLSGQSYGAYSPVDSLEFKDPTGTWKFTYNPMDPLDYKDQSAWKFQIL
Sequence of HSF1 (Q00613 whole entry): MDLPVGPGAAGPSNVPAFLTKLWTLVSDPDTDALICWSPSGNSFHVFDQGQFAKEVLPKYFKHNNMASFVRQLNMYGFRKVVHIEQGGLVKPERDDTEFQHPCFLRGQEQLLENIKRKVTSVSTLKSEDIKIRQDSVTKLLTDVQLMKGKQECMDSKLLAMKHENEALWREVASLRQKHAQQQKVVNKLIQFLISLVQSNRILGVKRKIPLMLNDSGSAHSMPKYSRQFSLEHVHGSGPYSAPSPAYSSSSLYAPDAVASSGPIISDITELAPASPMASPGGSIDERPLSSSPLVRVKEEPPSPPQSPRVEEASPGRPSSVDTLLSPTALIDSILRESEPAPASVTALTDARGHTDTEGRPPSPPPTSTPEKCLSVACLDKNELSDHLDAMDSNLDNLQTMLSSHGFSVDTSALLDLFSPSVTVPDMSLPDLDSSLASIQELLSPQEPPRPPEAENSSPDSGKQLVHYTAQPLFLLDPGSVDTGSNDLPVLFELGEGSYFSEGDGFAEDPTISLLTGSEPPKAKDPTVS

GGACCT
binding signal (FEV): 1.47 fold enrichment (6-mer frequency, TF over GST control)
binding signal (ETV5): 1.37 fold enrichment (6-mer frequency, TF over GST control)
binding signal (HSF1): 1.18 fold enrichment (6-mer frequency, TF over GST control)
binding signal (SPIC): 1.46 fold enrichment (6-mer frequency, TF over GST control)
binding signal (ELF4): 1.42 fold enrichment (6-mer frequency, TF over GST control)
binding signal (ELK4): 1.31 fold enrichment (6-mer frequency, TF over GST control)
binding signal (ETV2): 1.57 fold enrichment (6-mer frequency, TF over GST control)
binding signal (ELF3): 1.14 fold enrichment (6-mer frequency, TF over GST control)
binding signal (CRX): 1.1 fold enrichment (6-mer frequency, TF over GST control)
binding signal (ETV1): 1.28 fold enrichment (6-mer frequency, TF over GST control)
binding signal (ERF): 1.31 fold enrichment (6-mer frequency, TF over GST control)
binding signal (ETV3L): 1.43 fold enrichment (6-mer frequency, TF over GST control)
binding signal (ETS2): 1.41 fold enrichment (6-mer frequency, TF over GST control)
binding signal (SPDEF): 1.53 fold enrichment (6-mer frequency, TF over GST control)
binding signal (ETV7): 1.34 fold enrichment (6-mer frequency, TF over GST control)
binding signal (ELF5): 1.27 fold enrichment (6-mer frequency, TF over GST control)
binding signal (ETV3): 1.32 fold enrichment (6-mer frequency, TF over GST control)
binding signal (ETV6): 1.34 fold enrichment (6-mer frequency, TF over GST control)

Source: PMC7862700, “An all-to-all approach to the identification of sequence-specific readers for epigenetic DNA modifications on cytosine”
